Calls of active or inactive are those of the source. Rule for the calls: active = hit-call score of the fitted dose curve at least 0.9, where 1 is the maximum; inactive = score below 0.9.

From PubChem BioAssay (EPA / NIEHS) come the findings set out here.

What all share (settings): mRNA level, 48 h; actives raise or lower the signal
Read-out in assay [1]: flavin-containing dimethylaniline monooxygenases 3 (FMO3), FMO3 (gene 2328)
The assay is described as follows: LTEA_HepaRG_FMO3: Life Technologies and Expression Analysis (LTEA) Assay for flavin-containing dimethylaniline monooxygenases 3 (FMO3) using HepaRG (AID 2283453). A digest of the protocol:
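Eight-point concentration-response in serum-free HepaRG cultures (top 100 uM, 0.5% DMSO, 48 h). Read-out: FMO3 mRNA level normalized to three endogenous control genes, fitted bidirectionally versus vehicle.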

Read-out in assay [2]: Cytochrome P450 (CYP1A1), CYP1A1 (gene 1543)
The assay is described as follows: LTEA_HepaRG_CYP1A1: Life Technologies and Expression Analysis (LTEA) Assay for Cytochrome P450 (CYP1A1) using HepaRG (AID 2283454). A digest of the protocol:
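Differentiated human HepaRG cells, after 48 h plating, exposed in duplicate for 48 h in serum-free induction medium to 8 half-log concentrations up to 100 uM in 0.5% DMSO. CYP1A1 mRNA by qRT-PCR, normalized to ACTB/GAPDH/POLR2A; bidirectional fit versus DMSO.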

Read-out in assay [3]: CFLAR gene, CFLAR (gene 8837)
The experiment in a line: LTEA_HepaRG_CFLAR: Life Technologies and Expression Analysis (LTEA) Assay for CFLAR gene using HepaRG (AID 2283455). In a few lines: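 Transcript level by qRT-PCR (normalized to ACTB, GAPDH and POLR2A) after 48 h chemical exposure of HepaRG cells, top concentration 100 uM with half-log steps, 0.5% DMSO vehicle, duplicates; fitted bidirectionally against DMSO baseline.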

Read-out in assay [4]: Forkhead box O1 (FOXO1), FOXO1 (gene 2308)
The assay is described as follows: LTEA_HepaRG_FOXO1: Life Technologies and Expression Analysis (LTEA) Assay for Forkhead box O1 (FOXO1) using HepaRG (AID 2283456). A digest of the protocol:
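FOXO1 transcript quantified by qRT-PCR after 48 h chemical exposure (top 100 uM, half-log steps, 0.5% DMSO) of HepaRG cells, housekeeping-normalized (ACTB/GAPDH/POLR2A). Changes fitted in both directions relative to vehicle.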

Read-out in assay [5]: growth arrest and DNA damage 45 (GADD45A), GADD45A (gene 1647)
The experiment in a line: LTEA_HepaRG_GADD45A: Life Technologies and Expression Analysis (LTEA) Assay for growth arrest and DNA damage 45 (GADD45A) using HepaRG (AID 2283458). In a few lines: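 HepaRG, 48 h exposure, 8 conc. (top 100 uM, half-log steps), 0.5% DMSO vehicle, duplicates. Read-out: qRT-PCR mRNA level, housekeeping-normalized (ACTB/GAPDH/POLR2A). Curves fit bidirectionally vs DMSO baseline.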

Read-out in assay [6]: Forkhead box O3 (FOXO3), FOXO3 (gene 2309)
The experiment in a line: LTEA_HepaRG_FOXO3: Life Technologies and Expression Analysis (LTEA) Assay for Forkhead box O3 (FOXO3) using HepaRG (AID 2283459). In a few lines:
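FOXO3 transcript measured by qRT-PCR (normalized to ACTB, GAPDH, POLR2A) after 48 h exposure of HepaRG cells in serum-free induction medium. Duplicates, eight half-log concentrations up to 100 uM, 0.5% DMSO; gain or loss fitted against DMSO.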

Read-out in assay [7]: ABC Transporter (ABCB1), ABCB1 (gene 5243)
The experiment in a line: LTEA_HepaRG_ABCB1: Life Technologies and Expression Analysis (LTEA) Assay for ABC Transporter (ABCB1) using HepaRG (AID 2283460). In a few lines: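 ABCB1 transcript level measured by TaqMan qRT-PCR against three housekeeping genes after 48 h chemical exposure of differentiated HepaRG cells. Top concentration 100 uM, half-log steps, eight points, 0.5% DMSO vehicle; bidirectional fit relative to DMSO.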

Read-out in assay [8]: growth arrest and DNA damage 45 (GADD45B), GADD45B (gene 4616)
The experiment in a line: LTEA_HepaRG_GADD45B: Life Technologies and Expression Analysis (LTEA) Assay for growth arrest and DNA damage 45 (GADD45B) using HepaRG (AID 2283461). In a few lines:
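Differentiated human HepaRG cells in serum-free induction medium exposed 48 h in duplicate to eight concentrations, top 100 uM, half-log steps, 0.5% DMSO. GADD45B mRNA by TaqMan qRT-PCR, normalized to ACTB, GAPDH, POLR2A; bidirectional fit versus DMSO.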

Read-out in assay [9]: ABC Transporter (ABCC3), ABCC3 (gene 8714)
The assay is described as follows: LTEA_HepaRG_ABCC3: Life Technologies and Expression Analysis (LTEA) Assay for ABC Transporter (ABCC3) using HepaRG (AID 2283462). A digest of the protocol: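 Differentiated human HepaRG cells exposed 48 h in serum-free induction medium, 0.5% DMSO vehicle, 8-point half-log series to 100 uM in duplicate. ABCC3 mRNA by qRT-PCR, normalised to ACTB, GAPDH, POLR2A; bidirectional fit vs DMSO.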

Read-out in assay [10]: ABC Transporter (ABCB11), ABCB11 (gene 8647)
The experiment in a line: LTEA_HepaRG_ABCB11: Life Technologies and Expression Analysis (LTEA) Assay for ABC Transporter (ABCB11) using HepaRG (AID 2283463). A digest of the protocol: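 ABCB11 transcript levels quantified by TaqMan qRT-PCR against three housekeeping genes after 48 h chemical exposure of HepaRG cultures. Concentrations up to 100 uM in half-log steps, 0.5% DMSO vehicle; both induction and suppression scored.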

Read-out in assay [11]: ABC Transporter (ABCC2), ABCC2 (gene 1244)
The experiment in a line: LTEA_HepaRG_ABCC2: Life Technologies and Expression Analysis (LTEA) Assay for ABC Transporter (ABCC2) using HepaRG (AID 2283464). A digest of the protocol:
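Differentiated HepaRG cells in serum-free induction medium exposed 48 h to eight half-log concentrations up to 100 uM, 0.5% DMSO, in duplicate. ABCC2 mRNA measured by qRT-PCR (TaqMan, Fluidigm), normalized to ACTB, GAPDH and POLR2A. Fitted in both directions against DMSO.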

Read-out in assay [12]: Broad substrate specificity ATP-binding cassette transporter ABCG2 (Homo sapiens) (UniProt Q9UNQ0)
The experiment in a line: LTEA_HepaRG_ABCG2: Life Technologies and Expression Analysis (LTEA) Assay for ABC Transporter (ABCG2) using HepaRG (AID 2283465). A digest of the protocol:
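ABCG2 transcript was quantified by TaqMan qRT-PCR against three housekeeping genes in HepaRG cells. Cells were treated in duplicate for 48 h across an 8-point half-log series up to 100 uM, with 0.5% DMSO vehicle. Gain or loss versus DMSO was fit.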

Read-out in assay [13]: ATP-citrate lyase (ACLY), ACLY (gene 47)
The assay is described as follows: LTEA_HepaRG_ACLY: Life Technologies and Expression Analysis (LTEA) Assay for ATP-citrate lyase (ACLY) using HepaRG (AID 2283466). A digest of the protocol: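 ACLY mRNA quantified by qRT-PCR on Fluidigm arrays against three housekeeping genes, after 48 h chemical treatment of HepaRG cells (top concentration 100 uM, half-log steps, 0.5% DMSO vehicle). Up- or down-regulation fitted relative to DMSO.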

Read-out in assay [14]: Peroxisomal acyl-coenzyme A oxidase 1 (ACOX1) gene, ACOX1 (gene 51)
The experiment in a line: LTEA_HepaRG_ACOX1: Life Technologies and Expression Analysis (LTEA) Assay for Peroxisomal acyl-coenzyme A oxidase 1 (ACOX1) gene using HepaRG (AID 2283467). A digest of the protocol:
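ACOX1 transcript levels were quantified by TaqMan qRT-PCR against three housekeeping genes after 48 h chemical exposure of differentiated human HepaRG cells. Exposure used eight half-log steps topping at 100 uM, 0.5% DMSO vehicle, in duplicate. Bidirectional curve fits were made relative to DMSO.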

Read-out in assay [15]: Alkaline Phosphatase, Placental (ALPP) gene, ALPP (gene 250)
The assay is described as follows: LTEA_HepaRG_ALPP: Life Technologies and Expression Analysis (LTEA) Assay for Alkaline Phosphatase, Placental (ALPP) gene using HepaRG (AID 2283468). In a few lines:
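HepaRG cells plated 48 h, then exposed in duplicate for 48 h in serum-free induction medium to 8-point half-log series from 100 uM in 0.5% DMSO. ALPP mRNA by TaqMan qRT-PCR, normalized to ACTB/GAPDH/POLR2A; bidirectional fit versus DMSO.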

Read-out in assay [16]: Bcl-2 (BAD) gene, BAD (gene 572)
The experiment in a line: LTEA_HepaRG_BAD: Life Technologies and Expression Analysis (LTEA) Assay for Bcl-2 (BAD) gene using HepaRG (AID 2283469). In a few lines: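 Read-out: qRT-PCR of BAD mRNA, normalized to three housekeeping genes. Human HepaRG cultures got 48 h chemical exposure in 0.5% DMSO, duplicate eight-point half-log series topping at 100 uM. Gain or loss of signal fitted versus DMSO vehicle.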

Read-out in assay [17]: Bcl-2 (BAX) gene, BAX (gene 581)
The experiment in a line: LTEA_HepaRG_BAX: Life Technologies and Expression Analysis (LTEA) Assay for Bcl-2 (BAX) gene using HepaRG (AID 2283470). In a few lines:
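qRT-PCR read-out of BAX mRNA, normalized to three housekeeping genes, after 48 h chemical exposure of human HepaRG cells in serum-free induction medium; eight-point half-log series, top 100 uM, 0.5% DMSO vehicle; bidirectional fit versus DMSO.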

Read-out in assay [18]: Tumor necrosis factor receptor superfamily member 6 (Homo sapiens) (UniProt P25445)
The experiment in a line: LTEA_HepaRG_FAS: Life Technologies and Expression Analysis (LTEA) Assay for Fas cell surface death receptor (FAS) using HepaRG (AID 2283447). In a few lines: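 FAS transcript level was measured by TaqMan qRT-PCR against three housekeeping genes after 48 h chemical exposure. Cells were HepaRG, 0.5% DMSO vehicle, with a top concentration of 100 uM and half-log dilutions over eight points, in duplicate.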

Read-out in assay [19]: Cyclin D2 (CCND2), CCND2 (gene 894)
The experiment in a line: LTEA_HepaRG_CCND2: Life Technologies and Expression Analysis (LTEA) Assay for Cyclin D2 (CCND2) using HepaRG (AID 2283449). A digest of the protocol: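 CCND2 transcript levels, quantified by qRT-PCR and normalised to three housekeeping genes, were fitted bidirectionally against 0.5% DMSO. HepaRG cultures were dosed 48 h in duplicate with an 8-point half-log series up to 100 uM.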

Chain of Broad substrate specificity ATP-binding cassette transporter ABCG2 (Homo sapiens) (Q9UNQ0 whole entry, looked up): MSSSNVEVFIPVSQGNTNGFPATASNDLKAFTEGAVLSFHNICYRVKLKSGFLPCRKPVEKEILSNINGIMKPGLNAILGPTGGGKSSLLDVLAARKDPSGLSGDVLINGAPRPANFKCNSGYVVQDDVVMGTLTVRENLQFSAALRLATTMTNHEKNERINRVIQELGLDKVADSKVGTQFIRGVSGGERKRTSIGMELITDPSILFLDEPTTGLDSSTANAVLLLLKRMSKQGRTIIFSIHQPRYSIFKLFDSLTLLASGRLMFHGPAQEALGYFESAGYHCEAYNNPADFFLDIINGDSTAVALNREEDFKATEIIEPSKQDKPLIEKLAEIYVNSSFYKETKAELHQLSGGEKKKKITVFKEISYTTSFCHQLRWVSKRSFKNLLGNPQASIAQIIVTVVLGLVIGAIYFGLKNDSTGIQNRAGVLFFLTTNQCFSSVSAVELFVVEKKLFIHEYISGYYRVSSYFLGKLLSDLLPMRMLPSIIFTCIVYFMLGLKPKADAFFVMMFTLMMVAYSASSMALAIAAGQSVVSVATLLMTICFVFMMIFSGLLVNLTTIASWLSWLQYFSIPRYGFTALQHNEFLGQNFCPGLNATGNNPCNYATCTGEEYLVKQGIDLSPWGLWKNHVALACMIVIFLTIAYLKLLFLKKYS

Turning to `CC(=O)[O][Hg][c]1ccccc1`, the AC50 is 16.9 µM (active) in assay [1]; 16.8 µM (active) in assay [3]; 12.9 µM (active) in assay [4]; 16.3 µM (active) in [5]; 14.5 µM (active) in assay [6]; 24.1 µM (active) in [7]. Besides, the AC50 in assay [9] is 13 µM (active); in assay [10], 1.22 µM (active); in assay [11], 27.2 µM (active); in [13], 23.3 µM (active); in assay [14] it was 15.2 µM (active); in assay [15], 0.646 µM (active). In addition, the AC50 in [16] is 12.7 µM (active); in assay [17], 0.552 µM (active). The compound was called inactive in assay [2], in [8] and in assay [12].

With `CCCCCCCCc1ccc(O)cc1`, the result in [1], in assay [2], in [3], in [4], in assay [5] and in assay [6] was inactive. The call in assay [7], in [8], in assay [9], in assay [10], in [11] and in assay [12] was inactive. In addition, the compound was classed as inactive in assay [13], in [14], in [15], in assay [16] and in [17].

For the compound `CC(C)(C)c1cc(O)ccc1O`, the call in [18], in [19], in assay [1], in assay [2], in assay [3] and in [4] was inactive. The result in [5], in assay [6], in [7], in assay [8], in assay [10] and in assay [11] was inactive. The outcome in assay [12], in assay [13], in [14], in assay [15], in [16] and in assay [17] was inactive.

Regarding `C[C@@H]1C[C@@H]([C@H](O)CC2CC(=O)NC(=O)C2)C(=O)[C@@H](C)C1`, the compound was called inactive in assay [18], in assay [19] and in assay [4]. Further, the AC50 in assay [1] is 25.9 µM (active); in assay [3], 13.4 µM (active); in assay [5] it was 50 µM (active); in [6] it was 34.3 µM (active); in assay [7] it was 83.5 µM (active); in [8], 22.3 µM (active). The AC50 in assay [9] was 0.921 µM (active); in [10], 4.26 µM (active); in assay [11], 27.3 µM (active); in assay [12] it was 10.4 µM (active); in assay [13], 9.23 µM (active); in assay [14] it was 50 µM (active). For the same compound, the results for the AC50 in [15] and in assay [17] were 73.8 µM (active) and 9.92 µM (active), respectively.
